Compounds with a hit are over-represented: about 7.8% of the library has one in this group of screens.
HCV inhibitor: blocks hepatitis C virus; Huh7.5.1 HCVcc-Cre infection, luciferase reporter, 44 h; Potency, µM (series often up to 41.8 µM), inactives show at the top dose activity change, negative = inhibition, most hits filed as inhibitors; 3.4% of 340,000 active; active means well fitted inhibition curve with a large enough effect; inconclusive means small, poorly fitted or top-dose-only effect, or another doubt; inactive means no such curve, though single readings can be large or run the other way; further: potency means the concentration at half of the fitted maximal effect
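Cells (1,000/well) were plated 4 h before compound, then infected with HCVcc-Cre virus (~0.5 moi). After 44 h further culture, infection was read as luciferase luminescence following a 15 min substrate incubation at room temperature.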
Vaccinia mCherry: inhibitors of vaccinia virus infection (mCherry reporter signal). Potency, µM (doses to about 36.5 µM), for inactives: top-dose activity change, negative = inhibition, hits mostly inhibitors. 0.63% of 310,000 active. Vaccinia virus mCherry reporter infection, fluorescence. AID 720579; calls by dose curve; tested in A549 cells; further: potency means the concentration at half of the fitted maximal effect; nearly all actives have a fitted effect of over 35% in size
HCMV inh: human cytomegalovirus inhibition. activity change, negative = inhibition, % at 57.5 µM. HFF cells, HCMV-luciferase reporter, 72 h; active compounds read low. 4.5% of 410,000 active. AID 1259415; in the data active means activity change below about -60%; inconclusive means no clear call, values can overlap the other calls; inactive means above about -39%
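Compounds were evaluated in HFFs infected with an HCMV luciferase reporter virus (MOI 1 PFU/cell). Luciferase in lysates collected 72 h post infection served as the replication measure.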
Vaccinia Venus: inhibitors of vaccinia virus (Venus reporter); Vaccinia virus Venus reporter expression, fluorescence; Potency, µM (top dose mostly 36.5 µM), inactives show at the highest dose activity change, negative = inhibition, actives largely listed as inhibitors; 0.46% of 330,000 active; AID 720580; calls by dose curve; tested in A549 cells; further: potency means the concentration at half of the fitted maximal effect; nearly all actives have a fitted effect of over 30% in size
LASV entry inh: inhibitors of Lassa virus binding or cell entry. 1.2% of 300,000 active. AID 540256. Lassa virus pseudotype entry inhibition, cell reporter. Potency, µM (series often up to 37.9 µM), for inactives: at the highest dose activity change, negative = inhibition, usual class: inhibitors; calls by dose curve; tested in HEK293 cells; further: potency means the concentration at half of the fitted maximal effect; nearly all actives have a fitted effect of over 50% in size
MARV entry inh: blocks Marburg virus binding to or entry into cells. AID 540276. Marburg virus pseudotyped entry inhibition, cell reporter. 1.8% of 300,000 active. Potency, µM (doses to about 37.8 µM), for the others: at the top dose activity change, negative = inhibition, usual class: inhibitors; calls by dose curve; tested in HEK293 cells; further: potency means the concentration at half of the fitted maximal effect
The depositor's hits bear a star; ! = repeats disagree; [ ] = dose if it differs, or a comment. On the % scale 0 is the no-effect control and ±100 the full control effect.

Screening Nc1cnccn1 returned Vaccinia mCherry -7% and Vaccinia Venus -4%.
CN1NC(=O)c2ccccc2NC1=S was read as HCMV inh -61*.
Screening CC(C)Cn1c(N)c(C(=O)COC(=O)c2ccccc2C(=O)c2ccccc2)c(=O)n(C)c1=O returned HCV inhibitor 10µM* and HCMV inh -7.
O=C(NCc1ccc(F)cc1)c1cc(S(=O)(=O)N2CCCCC2)ccc1Cl was read as HCV inhibitor 0% and HCMV inh -102*.
`Cc1ccc2sc(N(CCCN(C)C)C(=O)c3ccc(S(=O)(=O)N4CCCCCC4)cc3)nc2c1C` gave HCV inhibitor 14µM*, Vaccinia mCherry -9%, HCMV inh -25, Vaccinia Venus -12%, LASV entry inh -13% and MARV entry inh inconclusive.
For COC(=O)c1ccccc1NS(=O)(=O)c1cc2c(cc1C)N(C)CCO2 the results were Vaccinia mCherry -21%, HCMV inh inconclusive, Vaccinia Venus -15% and LASV entry inh 10µM*.
Screening Cc1onc(-c2ccccc2)c1C(=O)NC(=S)NNC(=O)c1ccc(O)cc1O returned HCV inhibitor inconclusive, Vaccinia mCherry -9%, HCMV inh -95*, Vaccinia Venus -21%, LASV entry inh 2.5µM* and MARV entry inh inconclusive.
`O=C(CSc1nc2ccccc2c(=O)n1Cc1ccco1)NCCN1C(=O)CSC1=O` gave HCV inhibitor 10µM*, Vaccinia mCherry -12%, HCMV inh -32, Vaccinia Venus 0%, LASV entry inh -12% and MARV entry inh -2%[46.1 µM].
`COc1ccc(C2c3cccn3CCN2S(=O)(=O)c2ccc([N+](=O)[O-])cc2)cc1` (configuration not stated) gave Vaccinia mCherry inconclusive, HCMV inh -8, Vaccinia Venus -24% and LASV entry inh -4%[46.1 µM].
CC(C)(C)C(=O)Cn1c(=N)n(Cc2ccccc2)c2ccccc21 was read as HCV inhibitor inconclusive, Vaccinia mCherry 8.9µM*, HCMV inh -17, Vaccinia Venus inconclusive, LASV entry inh 3% and MARV entry inh inconclusive.
For CC(C)CC(=O)NC(=S)Nc1ccc(N2CCN(C(=O)c3cccs3)CC2)cc1 the results were HCV inhibitor inconclusive, Vaccinia mCherry inactive, HCMV inh -36, Vaccinia Venus -16%, LASV entry inh 5.6µM* and MARV entry inh inconclusive.
Cc1c(C2=CCN(S(=O)(=O)c3ccc(CC(C)C)cc3)CC2)c2ccccc2n1CC(=O)N1CCCC1 was read as Vaccinia mCherry -10%, HCMV inh 10, Vaccinia Venus -17%, LASV entry inh -22%[46.1 µM] and MARV entry inh -20%[46.1 µM].
Cc1ccc(-c2nc(N=Nc3ccc(O)cc3)n[nH]2)cc1 was read as HCV inhibitor 9%, Vaccinia mCherry inconclusive, HCMV inh -100*, Vaccinia Venus inconclusive, LASV entry inh inconclusive and MARV entry inh -6%.
COc1cccc(NC(=O)Nc2cc(C)ccc2OC)c1 was read as HCV inhibitor -26%, Vaccinia mCherry -6%, HCMV inh inconclusive, Vaccinia Venus -26%, LASV entry inh 3%[46.1 µM] and MARV entry inh inconclusive.
Screening Cc1cccc(CS(=O)(=O)Cc2ccc(C(=O)NCc3ccccc3)o2)c1 returned HCV inhibitor inconclusive, Vaccinia mCherry inactive, HCMV inh -14, Vaccinia Venus -8% and LASV entry inh -22%[46.1 µM].
For Cc1cc(C)c(C)c(S(=O)(=O)ON2C(=O)c3ccccc3C2=O)c1C the results were HCV inhibitor inconclusive, Vaccinia mCherry -14%, HCMV inh -76*, Vaccinia Venus -19%, LASV entry inh inconclusive and MARV entry inh inconclusive.
Screening CCc1cc(SC#N)cc(CC)c1NC(=O)CCl returned HCV inhibitor inconclusive, Vaccinia mCherry -25%, HCMV inh -74*, Vaccinia Venus -29%, LASV entry inh inconclusive and MARV entry inh -18%.
`CC/C(C)=N/NC(=O)c1[nH]c2ccc(C)cc2c1-c1ccccc1` gave HCV inhibitor 1%, Vaccinia mCherry inconclusive, HCMV inh -3, Vaccinia Venus -27%, LASV entry inh inconclusive and MARV entry inh inconclusive.
Screening CC(C)CCNC(=O)C1CCN(S(=O)(=O)c2ccc3c(c2)CC(C)N3C(=O)C2CCC2)CC1 (configuration not stated) returned HCV inhibitor -7%, Vaccinia mCherry -12%, HCMV inh -10, Vaccinia Venus -24%, LASV entry inh -22%[46.1 µM] and MARV entry inh -1%[46.1 µM].
Cc1ccc2ncc(C)c(C)c2c1 was read as Vaccinia mCherry -12% and Vaccinia Venus -3%.
`Cc1ccc(Cl)cc1-n1nnc(-c2nsc(NC(=O)c3ccccc3Cl)n2)c1C` gave Vaccinia mCherry -11%, HCMV inh 0, Vaccinia Venus -17%, LASV entry inh inconclusive and MARV entry inh inconclusive.
CCN(CC)c1ccc(NC(=O)c2cnn3c(C(F)F)cc(-c4ccccc4)nc23)cc1 was read as Vaccinia mCherry -4%[7.34 µM], HCMV inh -28, Vaccinia Venus -16%[7.34 µM], LASV entry inh 27%[46.1 µM] and MARV entry inh 0%[46.1 µM].
CSc1cccc(NC(=S)N2CCCN(Cc3ccc(F)cc3)C2)c1 was read as HCV inhibitor -14%, Vaccinia mCherry -8%, HCMV inh 0, Vaccinia Venus -25%, LASV entry inh inconclusive and MARV entry inh 6.3µM*.
Screening CC1(C)CC(=O)C2=C(C1)NC(Nc1nc3ccccc3o1)=NC2c1ccccc1Cl (configuration not stated) returned Vaccinia mCherry 17% and Vaccinia Venus -10%.
For C[C@H]1[C@@H](NC(=O)Nc2cccc(C(F)(F)F)c2)CC[C@@]23CCCN2C(=O)CCC[C@@H]13 the results were HCMV inh -11.
Screening Cc1ccc(F)cc1C(=O)Nc1ccn2ccnc2n1 returned HCMV inh 2.
CCOC(=O)C1=C(Cc2ccc(Cl)cc2)C(=O)c2ccccc2C1=O was read as HCV inhibitor 11µM*, Vaccinia mCherry 305%, Vaccinia Venus inactive, LASV entry inh 23µM* and MARV entry inh inconclusive.
For Cc1cc(O)c(C(C)C)cc1C1(c2cc(C(C)C)c(O)cc2C)OC(=O)c2ccccc21 the results were HCV inhibitor 5.6µM*, Vaccinia mCherry inconclusive, HCMV inh -103*, Vaccinia Venus inconclusive, LASV entry inh inconclusive and MARV entry inh inconclusive.
CCOC(=O)c1ccc(N2CCCCC2)c(NS(=O)(=O)c2ccc(C)cc2)c1 was read as HCV inhibitor inconclusive, Vaccinia mCherry inconclusive, HCMV inh -86*, Vaccinia Venus -5%[7.34 µM], LASV entry inh inconclusive and MARV entry inh 7.9µM*.
COCC(=O)Nc1cc(C(=O)N2CCN(C)C(c3ccccc3)C2)c2c(c1)nc(-c1ccncc1)n2C (configuration not stated) was read as Vaccinia mCherry inactive and Vaccinia Venus -19%.
